Measurements published in PubChem BioAssay AID696 (Sanford-Burnham Center for Chemical Genomics, 2007).
Among all 96,000 compounds or so, about 1,200 (1.2%) were called active. Rule as the data show it: active = activation fold above about 2; inactive = the rest. The full list was thinned out, with actives kept by preference.

Each compound was assayed against Alkaline phosphatase, placental type (Homo sapiens) (UniProt P05187) (assay: activation of human placental alkaline phosphatase – biochemical, luminescence, HTS (AID 696)). Conditions: purified PLAP enzyme, luminescent substrate read-out; at 20 µM; hits give high values.
Alkaline phosphatase, placental type (Homo sapiens), sequence (P05187 whole entry, looked up): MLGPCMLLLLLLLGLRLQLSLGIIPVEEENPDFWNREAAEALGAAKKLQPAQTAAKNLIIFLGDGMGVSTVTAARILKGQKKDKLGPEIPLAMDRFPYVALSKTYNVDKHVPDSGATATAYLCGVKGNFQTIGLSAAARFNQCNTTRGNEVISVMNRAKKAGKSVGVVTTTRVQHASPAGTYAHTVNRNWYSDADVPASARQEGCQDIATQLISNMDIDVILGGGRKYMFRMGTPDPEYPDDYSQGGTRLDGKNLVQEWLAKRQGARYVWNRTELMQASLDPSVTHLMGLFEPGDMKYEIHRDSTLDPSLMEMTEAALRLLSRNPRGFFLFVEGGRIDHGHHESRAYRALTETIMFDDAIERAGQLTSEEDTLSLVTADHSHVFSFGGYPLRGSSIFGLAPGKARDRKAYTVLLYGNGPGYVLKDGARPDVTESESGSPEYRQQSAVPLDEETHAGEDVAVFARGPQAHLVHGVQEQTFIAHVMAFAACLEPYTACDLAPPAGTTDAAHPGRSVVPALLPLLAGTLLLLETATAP

Activation fold, inactive:
O=C(Nc1nnc(SCc2ccccc2)s1)c1ccco1 1.1, Cc1ccc(S(=O)(=O)C(C#N)c2nc3ccccc3nc2N2CCCC2)cc1C (configuration not stated) 1.4, Cc1noc(C)c1C(=O)N(CC(=O)NC1CCCC1)Cc1ccccc1F 1, CCOC(=O)N1CCN(C(=O)CSc2ccc(Cl)cc2)CC1 1.4, CCCc1nc2scc(-c3ccc(C)cc3)c2c(=O)n1N 0.9, c1ccc2c(c1)OCC(CNc1ncnc3nc[nH]c13)O2 (configuration not stated) 1.6, Cc1cccc(C)c1NC(=O)CSc1nnc(-c2ccccc2)n1Cc1ccc2c(c1)OCO2 1.4, CCOc1ccc(Nc2nc(Cc3nnc(SCC(=O)c4ccc(C)cc4)o3)cs2)cc1 0.7, COc1cccc(OCc2cc(/C=N/NC(=O)c3nc(Cl)c(Cl)c(N)c3Cl)ccc2OC)c1 1.5, CCOC(=O)c1c(NC(=O)c2cccs2)sc(C)c1C 1.1, CCCN1CCN(CCCNC(=O)CN2C(=O)COc3ccccc32)CC1 1.2, Cc1ccc(C)c(N2CCN(S(=O)(=O)c3ccc4c(c3)oc(=O)n4C)CC2)c1 1.4, CCN(CC)S(=O)(=O)c1ccc2nc(COC(=O)c3n[nH]c4ccccc34)[nH]c2c1 1.8, COc1ccccc1OCc1nc2ccccc2s1 1, CCN1CCN(C(c2cccnc2)c2cc(Cl)c3cccnc3c2O)CC1 (configuration not stated) 1.7, O=C(CN1CCSCC1)N/N=C/c1ccc(F)cc1F 1, CCCCNC(=O)C(=O)c1ccccc1NC(C)=O 0.9, N#Cc1cc([N+](=O)[O-])ccc1Oc1cccc(/C=N/NC(=O)c2ccc(Cl)cc2)c1 1.1, NC(=O)c1ccsc1NC(=O)c1ccco1 1, OC(COc1cccc(OCC(O)CN2CCCC2)c1)CN1CCCC1 (configuration not stated) 1.2, COc1ccc([N+](=O)[O-])cc1N(CC(O)Cn1nnc2ccccc21)S(=O)(=O)c1ccc(C)cc1 (configuration not stated) 1.4, O=C(NCCN1C(=O)C2C3C=CC(C3)C2C1=O)Nc1ccccn1 (configuration not stated) 1.1, Cc1cc(C)cc(OCc2nnc(SCC(=O)Nc3ccccc3)o2)c1 0.8, CC(C)NC(=O)NC(=O)COC(=O)c1ccc(NC(=O)CC#N)cc1 1.4, CC(Oc1ccc(F)cc1F)C(=O)/C=C/N(C)C (configuration not stated) 1.2, Cc1ccc(CNC(=O)C2CC(c3ccccc3[N+](=O)[O-])=NO2)o1 (configuration not stated) 0.9, CC(C)NC(=O)c1ccc(Sc2ccccc2)c([N+](=O)[O-])c1 1.2, O=C(CN1C(=O)COc2ccccc21)NCCN1CCc2ccccc2C1 1.3, Cc1ccc(C(C(=O)NC2CCCC2)N(Cc2ccco2)C(=O)CCC(=O)Nc2ccccn2)cc1 (configuration not stated) 1.7, O=C(/C=C\NCC(=O)c1ccccc1)c1ccccc1 0.9, Cc1sc(NC(=S)NC(=O)c2cccs2)nc1-c1ccc(CC(C)C)cc1 1.5, Cc1nnc(NC(=O)CCCOc2ccccc2)s1 1, COC(=O)c1[nH]c2ccc(Br)cc2c1NC(=O)Oc1ccccc1 1.1, O=C(O)c1cnn2c(C(F)(F)F)cc(-c3ccccc3)nc12 0.9, Cc1cc(C(F)(F)F)n2ncc(-c3ccccc3)c2n1 0.9, CCOc1cc(N2CCOCC2)c(OCC)cc1NC(=O)COc1cccc2cccnc12 1.4, Cc1cc(C)nc(SC(C)C(=O)N/N=C/c2cccs2)n1 (configuration not stated) 0.9, COc1ccc(C(=O)NC(=S)Nc2ccccc2N2CCN(S(C)(=O)=O)CC2)cc1OC 1, C=CCN(C(=O)Cn1ncc2c1-c1cc(C)ccc1OC2)c1ccccc1 1.2, O=C(OCC(=O)c1cccs1)C1=COCCO1 0.9, CCOC(=O)c1sc(NC(=O)CSc2nnc(-c3ccco3)o2)c(C(=O)OCC)c1C 1, S=C(NCc1cccs1)Nc1ccc(Cl)cc1 0.9, COc1cccc2c1OCC1COc3c(c(=O)n(C)c(=O)n3C)C21 (configuration not stated) 1, CCOC(=O)CSc1nnc(CNC(=O)Cc2ccccc2)n1-c1ccccc1OC 1, Cc1c(C(=O)CN2CCOCC2)[nH]c2ccccc12 0.9, COc1ccc(C(=O)c2c(C)oc3cc([N+](=O)[O-])c(O)c([N+](=O)[O-])c23)cc1 0.9, COc1ccc(CNC(=O)CCn2cccc2)cc1 1, O=C1c2ccccc2C(=O)N1CC1c2ccccc2CCN1S(=O)(=O)c1ccccc1 (configuration not stated) 1.2, O=c1c2ccccc2nc(CSc2nnnn2-c2ccccc2)n1-c1ccccc1 0.9, COc1cc(NS(=O)(=O)c2ccc(N=Cc3c(C)[nH]n(-c4ccccc4)c3=O)cc2)nc(OC)n1 1.5, Cc1ccc(C(c2sc3nc(C)nn3c2O)N2CCN(c3ccc(F)cc3)CC2)cc1 (configuration not stated) 1.7, Cc1ccc(-n2nc3ccc(NC(=O)/C=C/c4ccco4)cc3n2)cc1C 0.9, CCOc1ccc2nc(NCCNS(=O)(=O)c3ccccc3)c(C#N)cc2c1 1, CCOC(=O)c1nnn(-c2nonc2-n2cccc2)c1CN1CCC(C(=O)OCC)CC1 1.2

Activation fold, active:
Cc1ccccc1C(OCC(O)CN1CCCCC1CCO)c1ccccc1 (configuration not stated) 2.1, Cc1[nH]n(-c2cccc(Cl)c2)c(=O)c1/C=N/n1c(C)nc2ccccc2c1=O 2.1, COc1cc2c(cc1NC(=O)CN1CCN(S(=O)(=O)c3ccc(F)cc3)CC1)oc1ccccc12 2.2, Cc1occc1C(=O)NNC(=S)NCC(C)C 2.3, Cc1cccc(N2C(=O)SC(N(CC(=O)O)c3cccc(C)c3)C2=O)c1 (configuration not stated) 2.2, CCCc1nnc(NC(=O)CN2C(=O)c3ccccc3S2(=O)=O)s1 2.2, COc1ccc(NC(C)=O)cc1NC(=O)CN1CCN(C2c3ccccc3-c3ccccc32)CC1 2.8, O=C(CN1C(=O)COc2ccccc21)Nc1ccc(F)cc1 2.5, CCOC(=O)c1[nH]cnc1C(=O)NC1CCCCC1 2.2, CCOc1ccccc1N(CC(=O)NC1CCCCC1)C(=O)CCCC(=O)Nc1ccccn1 2, COCCCNCC(=O)Nc1sc(C)c(C)c1C(=O)OC 2.2, O=C(CCCC(=O)N(CC(=O)NC1CCCC1)Cc1ccccc1Cl)Nc1ccccn1 2, COc1ccc(C2N=C(N)N=C(N)N2c2ccccc2)cc1OC (configuration not stated) 2.5
